# Compound activity from PubChem.
# RORgamma inh: blocks mouse ROR gamma transcriptional activity. P51450. Drosophila S2 Gal4-RORgamma UAS-luciferase reporter, 20 h. Potency, µM (doses to about 53.6 µM), most hits filed as inhibitors. 5.4% of 310,000 active; further: nearly all actives have a fitted effect of over 60% in size
# Target sequence (P51450 whole entry, looked up, the tested form may be a part): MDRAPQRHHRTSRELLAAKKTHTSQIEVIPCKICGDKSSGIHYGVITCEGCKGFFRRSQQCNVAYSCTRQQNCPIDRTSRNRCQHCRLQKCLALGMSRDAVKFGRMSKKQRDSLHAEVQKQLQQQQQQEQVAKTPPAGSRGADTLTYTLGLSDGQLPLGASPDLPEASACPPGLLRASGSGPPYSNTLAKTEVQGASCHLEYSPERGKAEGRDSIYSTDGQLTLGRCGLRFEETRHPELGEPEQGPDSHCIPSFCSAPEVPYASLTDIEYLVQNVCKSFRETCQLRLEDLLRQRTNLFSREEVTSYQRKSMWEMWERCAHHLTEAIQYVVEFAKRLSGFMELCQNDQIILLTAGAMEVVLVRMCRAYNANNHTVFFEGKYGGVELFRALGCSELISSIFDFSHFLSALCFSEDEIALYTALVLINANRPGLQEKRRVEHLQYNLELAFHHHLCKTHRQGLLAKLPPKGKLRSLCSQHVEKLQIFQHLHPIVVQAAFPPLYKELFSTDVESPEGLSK
#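 Drosophila Schneider cells stably carrying a metallothionein-driven Gal4 DBD–ROR gamma fusion and a UAS-Photinus luciferase reporter were exposed to compound for 1 hr, then induced with copper sulfate (700 uM final) for 20 hr at ambient temperature before luminescence reading.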
# MCF10A rereplic: DNA re-replication induction in MCF 10a cells; MCF 10A DNA re-replication, Hoechst nuclear intensity, 48 h; 2.9% of 350,000 active; Potency, µM (titrated, usually from 46.1 µM), hits mostly activators; AID 624296; further: nearly all actives have a fitted effect of over 50% in size
# SW480 rerep: DNA re-replication induction in SW480 cells; SW480 DNA re-replication, Hoechst DNA content imaging, 48 h; Potency, µM (highest dose often 46.1 µM), most hits filed as activators; 1.8% of 340,000 active; further: nearly all actives have a fitted effect of over 55% in size
#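 Image-based read-out: total Hoechst fluorescence of nuclei (405 nm excitation, 500-530 nm emission), with hits raising the fraction of high-intensity nuclei. SW480 colon cells incubated 48 hr with compounds at 37 C.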
# Gal4-VP16 FLuc: counter-screen for ROR gamma inhibitors: Gal4-VP16 reporter; AID 2546; Drosophila S2 Gal4-VP16 UAS-luciferase, luminescence, 20 h; Potency, µM (series often up to 53.6 µM), usual class: inhibitors; 3.5% of 310,000 active;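 further: Gal4-VP16 expression switched on by copper sulfate through the metallothionein promoter; nearly all actives have a fitted effect of over 50% in size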
# ELG1 repair inh: ELG1-dependent DNA repair inhibition | AID 504467 | 2.3% of 330,000 active | HEK293T ELG1-luciferase reporter, luminescence, 16 h; DNA damage induced by 5-fluorouridine | Potency, µM (titrated, usually from 46.1 µM), usual class: inhibitors; further: nearly all actives have a fitted effect of over 55% in size
#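 5-Fluorouridine DNA damage + compound/DMSO, 2,000 cells/well, 16 h, 37 °C/5% CO2. ONE-Glo, 30 min RT, luminescence. Readout = decrease in reporter signal.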
# ELG1 FLuc counter: luciferase inhibition in cell-free luciferin readout for ELG1 hits. shares compounds with ELG1 repair inh. cell-free firefly luciferase luminescence counter-screen, ViewLux. Potency, µM (titrated, usually from 46.1 µM), hits mostly inhibitors. 3% of 350 active
# ELG1 Luc conf: confirmation of human ELG1-dependent DNA repair inhibitors. shares compounds with ELG1 repair inh. HEK293T ELG1-luciferase levels, luminescence; cells co-treated with 5-fluorouridine. Potency, µM (doses to about 46.1 µM), actives largely listed as inhibitors. 68% of 670 active. AID 624248; further: nearly all actives have a fitted effect of over 55% in size
# ELG1 MMS Luc: confirmation of human ELG1 repair inhibitors, MMS stimulated. shares compounds with ELG1 repair inh. HEK293T luciferase-tagged ELG1 level, MMS stimulated. Potency, µM (highest dose often 46.1 µM), usual class: inhibitors. 53% of 670 active. AID 624249; further: nearly all actives have a fitted effect of over 60% in size
# ELG1 5FU viab: confirmation of ELG1 repair inhibitors: viability with 5FU; shares compounds with ELG1 repair inh; cell viability with 5-FU, ELG1-dependent repair; Potency, µM (highest dose often 46.1 µM), actives largely listed as cytotoxic; 670 tested, under 10 active; AID 624250;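 further: ELG1-luc HEK293T cells cotreated with 5-fluorouridine at 10 µM final; viability measured 16 h after compound addition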
# ELG1 MMS cell: confirmation of ELG1 repair inhibitors: viability with MMS; AID 624251; 33% of 670 active; Potency, µM (titrated, usually from 46.1 µM), hits mostly cytotoxic; shares compounds with ELG1 repair inh; Cell viability with MMS, ELG1-dependent DNA repair;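 further: ELG1-luc HEK293T cells co-treated with 10 µM MMS; viability read 16 h after compound addition; nearly all actives have a fitted effect of over 60% in size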
# Cell viab unstim: unstimulated viability counter-screen for ELG1 repair hits. 8% of 900 active. shares compounds with ELG1 repair inh. Potency, µM (highest dose often 45.9 µM), hits mostly cytotoxic. cell viability counter-screen, unstimulated, luminescence. AID 624252;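 further: compound exposure lasted 16 hours before reading; nearly all actives have a fitted effect of over 55% in size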
# FLuc biochem: counter-screen for ELG1 repair inhibitors: firefly luciferase inhibition; Potency, µM (highest dose often 57.5 µM), actives largely listed as inhibitors; shares compounds with ELG1 repair inh; purified firefly luciferase, luminescence counter-screen; 10% of 350 active; AID 624253
# Numbers stand for hits; - = inactive; ? = inconclusive; . = no result given; [ ] = another dose, or the depositor's remark. An excerpt weighted towards active compounds, which were near 10% of everything screened. The call rests on the fitted dose curve; in most records, active means well fitted curve in the direction sought with a large enough effect; inconclusive means small, poorly fitted or top-dose-only effect, or another doubt; inactive means no such curve, though single readings can be large; an effect the other way counts as inactive or inconclusive.
SMILES,RORgamma inh,MCF10A rereplic,SW480 rerep,Gal4-VP16 FLuc,ELG1 repair inh,ELG1 Luc conf,ELG1 MMS Luc,ELG1 5FU viab,ELG1 MMS cell,Cell viab unstim,others
CCOC(=O)c1ccc(Nc2ncnc3c2cnn3C)cc1,?,-,-,-,-,.,.,.,.,.,
COc1ccc(CNC(=O)C(c2ccc(C)o2)N(Cc2cccs2)C(=O)Cc2cccs2)cc1 (configuration not stated),-,?,-,?,21µM,11µM,?,-,-,?,ELG1 FLuc counter=-;FLuc biochem=-
COc1cccc(CNC(=O)C2CCC(=O)N(CCc3cccc(F)c3)C2)c1 (configuration not stated),-,-,-,-,-,.,.,.,.,.,
O=C(Nc1ccc(Cl)c(S(=O)(=O)N2CCOCC2)c1)C1CCC1,.,-,?,.,?,.,.,.,.,.,
O=C(Nc1nonc1NC(=O)c1cccs1)c1cccs1,-,-[9.22 µM],-,-,4.1µM,?,4.4µM,-,5µM,?,
COc1ccc(-c2nnc3ccc(SCC(=O)Nc4nc5ccc(C)cc5s4)nn23)cc1OC,?,-,-,-,?,0.32µM,-,?,-,28µM,ELG1 FLuc counter=-;FLuc biochem=-
Cc1ncoc1C(=O)NC1CCCc2c1cnn2-c1ccc(C(C)(C)C)cc1 (configuration not stated),.,-,-,.,1.3µM,?,0.79µM,-,0.79µM,8.9µM,
COc1cccc(OCCn2cc(C(C)=O)c3ccccc32)c1,?,-,-,?,?,.,.,.,.,.,
O=c1cc(-c2ccccc2)oc2ccc(Br)cc12,.,?,-,.,?,.,.,.,.,-,
COc1ccccc1-c1oc2ccccc2c1-c1ccc2c(c1)OCO2,.,?,-,.,?,.,.,.,.,.,
C[C@@H](c1ccccc1)N1C(=O)[C@H]2[C@H]3[C@H](O)[C@H](O)C/C(=N/OCc4ccccc4)[C@H]3CC[C@@H]2C1=O,-[10 µM],.,.,-[10 µM],.,.,.,.,.,.,
O=C(Cc1ccccc1)Nc1ccc(NC(=O)C2CC2)nc1,?,-,-,-,-,.,.,.,.,.,
CCOC(=O)c1[nH]c2c(c1C)C(=O)CC(c1ccc(OC)c(OC)c1)C2 (configuration not stated),-,-,-,-,-,.,.,.,.,.,
Cc1c(Cc2ccccc2)c(=O)oc2cc(OCC(=O)N3CCC(C(N)=O)CC3)ccc12,?,-,-,-,0.82µM,?,28.1µM,?,25µM,-,ELG1 FLuc counter=-;FLuc biochem=?
CCCCN(C)C(=O)c1cc2c(Cl)nc3ccccc3c2s1,-,?,-,-,-,.,.,.,.,.,
CCC(C)NC(=O)[C@@H]1CCCN1C(=O)C1CCN(S(=O)(=O)c2ccc(C)cc2)CC1 (some centres not stated),-,-,-,-,?,.,.,.,.,.,
CC(=O)C(C)n1c(CN(C)Cc2ccccc2)nc2c1c(=O)n(C)c(=O)n2C (configuration not stated),-,-,-[1.84 µM],?,-,.,.,.,.,.,
Cc1ccc(Cn2ccc(NC(=O)c3nn(C)cc3[N+](=O)[O-])n2)cc1,-,13µM,12µM,-,?,?,?,-,-,-,
COc1ccc(C2CC(c3c(O)cc(C)oc3=O)=NCCS2)c(OC)c1 (configuration not stated),?,1.1µM,?,-,?,.,.,.,.,-,
CCOC(=O)N1CCN(C(=O)c2ccc3c(=O)n(CCOC)c(=O)[nH]c3c2)CC1,-,-,-,-,-,.,.,.,.,.,
O=C(CSc1nnc(C2CC2)n1Cc1ccccc1)N1CCNC1=O,.,-,-,.,-,.,.,.,.,.,
Cc1nc(NC(=O)c2c(-c3ccccc3Cl)noc2C)sc1C,-,-,-,?,2.9µM,?,0.5µM,?,-,-,
CCOc1cc(N2CCOCC2)c(OCC)cc1NC(=O)c1nn(CC)c(=O)c2ccccc12,.,?,-,.,2.3µM,2.2µM,14µM,-,?,?,
O=C(Nc1nc(-c2ccccn2)cs1)c1ccc(S(=O)(=O)N2CCCCC2)cc1,1.6µM,.,.,6.3µM,0.65µM,36µM,26µM,-,36µM,?,ELG1 FLuc counter=?;FLuc biochem=-
COc1cccc(NC(=S)Nc2cc(C(=O)O)ccc2N2CC3CC(C2)c2cccc(=O)n2C3)c1 (configuration not stated),-,-,-,-,?,.,.,.,.,.,
SMILES,RORgamma inh,MCF10A rereplic,SW480 rerep,Gal4-VP16 FLuc,ELG1 repair inh,ELG1 Luc conf,ELG1 MMS Luc,ELG1 5FU viab,ELG1 MMS cell,Cell viab unstim,others
C[C@H]1CN([C@@H](C)CO)C(=O)c2cccc(NC(=O)Nc3ccc(C(F)(F)F)cc3)c2O[C@@H]1CN(C)Cc1ccc(Cl)c(Cl)c1,.,?,-,.,4.6µM,14µM,14µM,?,25µM,13µM,
Cc1cccc(C)c1NC(=O)COC(=O)c1ccccc1Nc1ccccc1,-,-,-,-,-,.,.,.,.,.,
O=C(Nc1ccc2c(c1)C(=O)NC2=O)c1ccc(Cl)s1,-,-,-,-,-,.,.,.,.,.,
CCOc1ccccc1/C=C/c1onc(C)c1S(=O)(=O)N1CCC(C(=O)N2CCCCCC2)CC1,-,18µM,-,-,2.9µM,4µM,?,?,-,-,
O=[N+]([O-])c1cccc2ccc(/C=C/c3ccc(Cl)cc3)nc12,-,-,-,-,?,.,.,.,.,.,
Cc1c2c(n3c(nc4ccccc43)c1C#N)N(c1ccccc1)CC2,-,-,-,-,-,.,.,.,.,.,
COc1ccc(-c2nn(-c3ccccc3)cc2/C=C/C(=O)N2CCOCC2)cc1OC,-,-,-,-,1.46µM,1.41µM,-,?,-,?,
CCN(c1ccccc1)S(=O)(=O)c1ccc(C(=O)Nc2ccncc2)cc1,.,-,-,.,-,.,.,.,.,.,
